We go through twelve sequences from PMC11006913.

Positions count from the first letter of the chain named.

Holding throughout (assay): PBM; 200 nM protein, PBS
What all share (settings): dsDNA, one strand shown

The target in assay [1] is NKX2-5 (Homo sapiens, UniProt P52952 125-210, R139K).
Assay [2] addresses T1, NKX2-6 (Homo sapiens, UniProt A6NCS4 118-204).
T1 sequence: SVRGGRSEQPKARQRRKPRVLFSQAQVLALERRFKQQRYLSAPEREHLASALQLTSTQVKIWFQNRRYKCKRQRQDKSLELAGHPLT

Assay [3] addresses T2, NKX2-6 (Homo sapiens, UniProt A6NCS4 118-204, F151L).
T2 sequence: T1 sequence with F34L

Assay [4] addresses NKX2-5 (Homo sapiens, UniProt P52952 125-210).
Assay [5] deals with T3, NKX2-6 (Homo sapiens, UniProt A6NCS4 118-204, R150C).
T3 sequence: T1 sequence with R33C

Assay [6] deals with NKX3-2 (Homo sapiens, UniProt P78367 192-278, P234S).
In assay [7] the target is NKX3-2 (Homo sapiens, UniProt P78367 192-278).
Assay [8] deals with T4, NKX2-4 (Homo sapiens, UniProt Q9H2Z4 175-261, R246Q).
T4 sequence: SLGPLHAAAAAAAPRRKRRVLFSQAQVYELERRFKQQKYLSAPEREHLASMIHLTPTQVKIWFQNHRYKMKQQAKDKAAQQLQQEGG

Assay [9] deals with PROP1 (Homo sapiens, UniProt O75360 56-141).
Assay [10] has as its target PROP1 (Homo sapiens, UniProt O75360 56-141, R99H).
Assay [11] has as its target PROP1 (Homo sapiens, UniProt O75360 56-141, F88S).

Sequence of NKX2-5 (Homo sapiens, UniProt P52952 125-210) (P52952 125-210): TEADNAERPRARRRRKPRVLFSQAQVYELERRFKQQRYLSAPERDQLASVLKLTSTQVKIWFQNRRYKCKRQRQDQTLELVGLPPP
Sequence of NKX3-2 (Homo sapiens, UniProt P78367 192-278) (P78367 192-278): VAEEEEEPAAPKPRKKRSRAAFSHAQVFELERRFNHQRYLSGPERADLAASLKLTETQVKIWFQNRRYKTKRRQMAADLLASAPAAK
Sequence of NKX3-2 (Homo sapiens, UniProt P78367 192-278, P234S) (P78367 192-278 P234S): as the sequence (P78367 192-278) above, with P43S counted along it
Sequence of NKX2-5 (Homo sapiens, UniProt P52952 125-210, R139K) (P52952 125-210 R139K): as the sequence (P52952 125-210) above, with R15K counted along it
Sequence of PROP1 (Homo sapiens, UniProt O75360 56-141, R99H) (O75360 56-141 R99H): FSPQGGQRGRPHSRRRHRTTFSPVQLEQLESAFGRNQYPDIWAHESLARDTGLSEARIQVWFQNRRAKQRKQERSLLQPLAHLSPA
Sequence of PROP1 (Homo sapiens, UniProt O75360 56-141) (O75360 56-141): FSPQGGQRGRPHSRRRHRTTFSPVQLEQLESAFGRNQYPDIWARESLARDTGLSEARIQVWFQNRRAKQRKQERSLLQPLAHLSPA
Sequence of PROP1 (Homo sapiens, UniProt O75360 56-141, F88S) (O75360 56-141 F88S): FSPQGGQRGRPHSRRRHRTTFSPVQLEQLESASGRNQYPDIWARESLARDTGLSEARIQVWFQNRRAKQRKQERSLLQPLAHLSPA

Take GTCCCAGA: the binding signal in [1] was 8.89 upbm affinity estimate (log intensity, higher = more binding, comparable within an allelic series); in assay [2] it was 9.24 upbm affinity estimate (log intensity, higher = more binding, comparable within an allelic series); in [3], 9.41 upbm affinity estimate (log intensity, higher = more binding, comparable within an allelic series); in assay [4] it was 8.98 upbm affinity estimate (log intensity, higher = more binding, comparable within an allelic series).
For ACTAAGTG, the binding signal in assay [1] is 12.3 upbm affinity estimate (log intensity, higher = more binding, comparable within an allelic series); in assay [5] it was 11.6 upbm affinity estimate (log intensity, higher = more binding, comparable within an allelic series); in assay [2], 13.3 upbm affinity estimate (log intensity, higher = more binding, comparable within an allelic series); in assay [3] it was 10.6 upbm affinity estimate (log intensity, higher = more binding, comparable within an allelic series); in assay [6], 12.9 upbm affinity estimate (log intensity, higher = more binding, comparable within an allelic series); in assay [4] it was 12.3 upbm affinity estimate (log intensity, higher = more binding, comparable within an allelic series). In addition, the binding signal in [7] is 12.9 upbm affinity estimate (log intensity, higher = more binding, comparable within an allelic series).
With CACTTACC, the binding signal is 12.4 upbm affinity estimate (log intensity, higher = more binding, comparable within an allelic series) in assay [1]; 11.6 upbm affinity estimate (log intensity, higher = more binding, comparable within an allelic series) in [5]; 13.4 upbm affinity estimate (log intensity, higher = more binding, comparable within an allelic series) in assay [2]; 10.7 upbm affinity estimate (log intensity, higher = more binding, comparable within an allelic series) in [3]; 12.7 upbm affinity estimate (log intensity, higher = more binding, comparable within an allelic series) in assay [6]; 12.3 upbm affinity estimate (log intensity, higher = more binding, comparable within an allelic series) in [4]. Further, the binding signal in assay [7] is 12.8 upbm affinity estimate (log intensity, higher = more binding, comparable within an allelic series).
Consider CACTTGTA, for which the binding signal is 12.5 upbm affinity estimate (log intensity, higher = more binding, comparable within an allelic series) in assay [1]; 11.6 upbm affinity estimate (log intensity, higher = more binding, comparable within an allelic series) in assay [5]; 13.4 upbm affinity estimate (log intensity, higher = more binding, comparable within an allelic series) in assay [2]; 12.9 upbm affinity estimate (log intensity, higher = more binding, comparable within an allelic series) in assay [8]; 10.7 upbm affinity estimate (log intensity, higher = more binding, comparable within an allelic series) in assay [3]; 12.3 upbm affinity estimate (log intensity, higher = more binding, comparable within an allelic series) in assay [4].
Consider ACTTAAGA, for which the binding signal in assay [1] is 12.3 upbm affinity estimate (log intensity, higher = more binding, comparable within an allelic series); in [2] it was 13.4 upbm affinity estimate (log intensity, higher = more binding, comparable within an allelic series); in assay [8], 12.9 upbm affinity estimate (log intensity, higher = more binding, comparable within an allelic series); in assay [3], 10.8 upbm affinity estimate (log intensity, higher = more binding, comparable within an allelic series).
On to CGACTGGC, for which the binding signal in [1] was 8.66 upbm affinity estimate (log intensity, higher = more binding, comparable within an allelic series); in assay [5] it was 9.39 upbm affinity estimate (log intensity, higher = more binding, comparable within an allelic series); in assay [4], 8.72 upbm affinity estimate (log intensity, higher = more binding, comparable within an allelic series).
On to CCACGGCG, for which the binding signal in assay [1] was 8.49 upbm affinity estimate (log intensity, higher = more binding, comparable within an allelic series); in assay [5] it was 9.16 upbm affinity estimate (log intensity, higher = more binding, comparable within an allelic series); in assay [4], 8.47 upbm affinity estimate (log intensity, higher = more binding, comparable within an allelic series).
Take AGTCCTTA: the binding signal in assay [1] is 11.3 upbm affinity estimate (log intensity, higher = more binding, comparable within an allelic series); in assay [5], 10.8 upbm affinity estimate (log intensity, higher = more binding, comparable within an allelic series); in assay [4] it was 11.2 upbm affinity estimate (log intensity, higher = more binding, comparable within an allelic series).
In the case of CCTCCGGA, the binding signal was 8.88 upbm affinity estimate (log intensity, higher = more binding, comparable within an allelic series) in assay [1]; 9.54 upbm affinity estimate (log intensity, higher = more binding, comparable within an allelic series) in assay [5]; 8.86 upbm affinity estimate (log intensity, higher = more binding, comparable within an allelic series) in assay [4].
On to GCGCGTCC, for which the binding signal was 8.83 upbm affinity estimate (log intensity, higher = more binding, comparable within an allelic series) in assay [1]; 9.52 upbm affinity estimate (log intensity, higher = more binding, comparable within an allelic series) in assay [5]; 6.74 upbm affinity estimate (log intensity, higher = more binding, comparable within an allelic series) in assay [9]; 6.79 upbm affinity estimate (log intensity, higher = more binding, comparable within an allelic series) in [10]; 6.63 upbm affinity estimate (log intensity, higher = more binding, comparable within an allelic series) in assay [11]; 10.6 upbm affinity estimate (log intensity, higher = more binding, comparable within an allelic series) in [6]. Also, the binding signal in [4] is 8.91 upbm affinity estimate (log intensity, higher = more binding, comparable within an allelic series); in assay [7], 10.6 upbm affinity estimate (log intensity, higher = more binding, comparable within an allelic series).
Take AAGTGGCG: the binding signal in [1] is 12.2 upbm affinity estimate (log intensity, higher = more binding, comparable within an allelic series); in assay [5], 11.6 upbm affinity estimate (log intensity, higher = more binding, comparable within an allelic series); in assay [6], 12.7 upbm affinity estimate (log intensity, higher = more binding, comparable within an allelic series); in [4], 12.2 upbm affinity estimate (log intensity, higher = more binding, comparable within an allelic series); in [7], 12.8 upbm affinity estimate (log intensity, higher = more binding, comparable within an allelic series).
For the sequence CTAAGTGC, the binding signal was 12.8 upbm affinity estimate (log intensity, higher = more binding, comparable within an allelic series) in [1]; 11.8 upbm affinity estimate (log intensity, higher = more binding, comparable within an allelic series) in [5]; 13.7 upbm affinity estimate (log intensity, higher = more binding, comparable within an allelic series) in assay [2]; 11 upbm affinity estimate (log intensity, higher = more binding, comparable within an allelic series) in assay [3]; 13 upbm affinity estimate (log intensity, higher = more binding, comparable within an allelic series) in assay [6]; 12.7 upbm affinity estimate (log intensity, higher = more binding, comparable within an allelic series) in [4]. Further, the binding signal in assay [7] is 13 upbm affinity estimate (log intensity, higher = more binding, comparable within an allelic series).
